# Experimental data reported in PubChem BioAssay (NCATS).
# Results filed as inconclusive are left out. Entries that show only a call come without a potency. Calls of active or inactive are those of the source. Unless noted, calls follow the shape of the dose curve; as a rule, active = well fitted curve in the direction sought with a large enough effect; inconclusive = small, poorly fitted or top-dose-only effect, or another doubt; inactive = no such curve, though single readings can be large; an effect the other way counts as inactive or inconclusive.
# Columns and labels:
# [1] = target: ATP-dependent 6-phosphofructokinase (Trypanosoma brucei brucei) (UniProt O15648); assay: qHTS Assay to Find Inhibitors of T. brucei phosphofructokinase: hit validation (AID 492961);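 also: luminescence reports ADP formed as PFK phosphorylates fructose-6-phosphate with ATP; series mostly up to about 51 µM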
# Sequence of ATP-dependent 6-phosphofructokinase (Trypanosoma brucei brucei) (O15648 whole entry, looked up): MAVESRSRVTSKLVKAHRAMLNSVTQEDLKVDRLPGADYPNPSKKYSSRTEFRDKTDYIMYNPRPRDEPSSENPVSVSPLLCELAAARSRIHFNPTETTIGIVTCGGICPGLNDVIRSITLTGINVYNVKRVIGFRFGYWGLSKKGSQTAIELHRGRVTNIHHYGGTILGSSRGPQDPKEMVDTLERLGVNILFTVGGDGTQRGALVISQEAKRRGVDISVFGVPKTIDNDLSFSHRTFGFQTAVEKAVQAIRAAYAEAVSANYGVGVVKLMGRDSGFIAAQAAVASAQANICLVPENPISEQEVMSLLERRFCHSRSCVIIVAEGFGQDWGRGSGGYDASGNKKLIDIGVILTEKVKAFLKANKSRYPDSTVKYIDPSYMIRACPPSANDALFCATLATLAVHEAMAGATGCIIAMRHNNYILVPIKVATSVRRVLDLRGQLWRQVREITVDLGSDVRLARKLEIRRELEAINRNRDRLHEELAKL
# Method in brief: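 PFK 1.25 nM, F6P 0.5 mM, ATP 0.1 mM, MgCl2 5 mM, 0.1 M TEA pH 8.0, Tween20 0.01%, BSA 0.1%; 45 min RT. ADP-Glo two-step detection, luminescence. qHTS titration; curve fitting with curve-class categorization.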
# [2] = target: Ubiquitin carboxyl-terminal hydrolase 1 (Homo sapiens) (UniProt O94782); assay: Inhibitors of USP1/UAF1: Pilot qHTS (AID 504865);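 also: rhodamine fluorescence freed from ubiquitin-rhodamine substrate followed over time; top concentration of the series differs between compounds; nearly all actives have a fitted effect of over 35% in size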
# Sequence of Ubiquitin carboxyl-terminal hydrolase 1 (Homo sapiens) (O94782 whole entry, looked up): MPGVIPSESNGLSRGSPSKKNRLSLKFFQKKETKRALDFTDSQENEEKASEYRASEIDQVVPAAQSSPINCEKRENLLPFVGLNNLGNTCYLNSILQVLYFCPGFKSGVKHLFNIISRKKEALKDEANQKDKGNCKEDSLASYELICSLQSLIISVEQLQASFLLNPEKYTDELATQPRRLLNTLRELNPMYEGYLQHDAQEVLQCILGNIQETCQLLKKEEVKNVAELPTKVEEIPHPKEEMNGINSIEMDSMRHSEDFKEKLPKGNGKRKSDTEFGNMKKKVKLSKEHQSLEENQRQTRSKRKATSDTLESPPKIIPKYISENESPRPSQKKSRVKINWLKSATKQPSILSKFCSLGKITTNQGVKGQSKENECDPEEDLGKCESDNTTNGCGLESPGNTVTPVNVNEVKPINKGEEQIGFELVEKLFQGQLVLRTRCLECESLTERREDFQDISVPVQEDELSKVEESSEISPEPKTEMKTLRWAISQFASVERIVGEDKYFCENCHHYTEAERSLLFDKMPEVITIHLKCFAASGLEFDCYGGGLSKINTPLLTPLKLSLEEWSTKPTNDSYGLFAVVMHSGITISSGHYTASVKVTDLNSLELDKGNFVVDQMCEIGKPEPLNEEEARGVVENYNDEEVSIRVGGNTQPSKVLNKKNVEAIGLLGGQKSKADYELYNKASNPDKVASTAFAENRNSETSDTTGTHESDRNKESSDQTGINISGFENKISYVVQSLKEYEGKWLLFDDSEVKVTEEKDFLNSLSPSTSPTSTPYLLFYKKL
# Method in brief: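 USP1/UAF1 complex at 1 nM preincubated 15 min at room temperature with compound, then Ub-Rho substrate added at 150 nM final. Fluorescence (480/540 nm) read kinetically in 50 mM HEPES pH 7.8, 0.5 mM EDTA, 1 mM TCEP, 0.1 mg/ml BSA, 0.01% Tween-20.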
# [3] = Validation screen for small molecules that induce genotoxicity in human embryonic kidney (HEK293T) cells expressing luciferase-tagged ELG1 (AID 493106)
# Method in brief: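 Luminescence from an ELG1-luciferase fusion serves as the read-out, rising when genetic stress elevates ELG1 protein. HEK293T reporter cells (2,000 per well) received 23 nL compound, incubated 16 hr at 37 °C, then ONE-Glo for 30 min at room temperature.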
# [4] = target: ATPase family AAA domain-containing protein 5 (Homo sapiens) (UniProt Q96QE3); assay: Validation screen for small molecules that inhibit ELG1-dependent DNA repair in human embryonic kidney (HEK293T) cells expressing luciferase-tagged ELG1 (AID 493107);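 also: cells co-treated with the DNA-damaging agent 5-fluorouridine alongside compound; series mostly up to about 46 µM; inhibitors lower the ELG1-luciferase luminescence signal; nearly all actives have a fitted effect of over 70% in size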
# Method in brief: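 Luminescence from ONE-Glo, developed 30 min at room temperature, served as read-out of ELG1-luciferase levels. Beforehand, reporter HEK293T cells received 5-fluorouridine plus test compound for 16 hr at 37 °C.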
# [5] = Nrf2 qHTS screen for inhibitors: Validation (AID 493153; active = well fitted inhibition curve with a large enough effect in the main read-out, with a control signal flat, not every such curve was filed as active); details: Potency: luciferase luminescence; viability change: measured here: cytotoxicity max response
# Method in brief: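 Luminescence from an ARE-firefly luciferase reporter in A549 cells gives Nrf2 inhibition; an earlier CellTiter-Fluor fluorescent read flags cytotoxicity. Cells in 5% FBS OPTI-MEM received compound dilution series for 18-24 h at 37°C.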
# [6] = qHTS for Inhibitors of Cell Surface uPA Generation: Validation Assay (AID 493164)
# Method in brief: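 RAW 264.7 cells (4000/well) were plated overnight, then exposed for 18 h at 37 C, 5% CO2 to compounds in a 7-point 1:5 titration (2.45 nM–38.3 uM final). Intracellular ATP was read by ATP-Lite luminescence.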
# [7] = target: Peptidyl-prolyl cis-trans isomerase NIMA-interacting 1 (Homo sapiens) (UniProt Q13526); assay: qHTS Validation Assay to Find Inhibitors of Pin1 (AID 504536; active = well fitted inhibition curve with a large enough effect in the polarisation, with a control signal flat, not every such curve was filed as active; the % refers to the polarisation)
# Sequence of Peptidyl-prolyl cis-trans isomerase NIMA-interacting 1 (Homo sapiens) (Q13526 whole entry, looked up): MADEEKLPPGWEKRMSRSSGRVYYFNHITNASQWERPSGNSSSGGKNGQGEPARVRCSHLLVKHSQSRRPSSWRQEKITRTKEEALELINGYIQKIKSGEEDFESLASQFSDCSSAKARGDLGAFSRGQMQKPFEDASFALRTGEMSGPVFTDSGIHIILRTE
# Method in brief: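 Fluorescence polarization competition: compounds (titration) displace HiFluor-488-labeled Pin1-1b peptide from Pin1 (0.3 uM final) in pH 7.5 HEPES buffer with DTT, 10 min at room temperature; %Activity normalized to no-enzyme wells, curves fitted.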
# [8] = target: Phosphoglycerate kinase, glycosomal (Trypanosoma brucei brucei) (UniProt P07378); assay: qHTS Validation Assay to Find Inhibitors of Phosphoglycerate Kinase (AID 504547)
# Sequence of Phosphoglycerate kinase, glycosomal (Trypanosoma brucei brucei) (P07378 whole entry, looked up): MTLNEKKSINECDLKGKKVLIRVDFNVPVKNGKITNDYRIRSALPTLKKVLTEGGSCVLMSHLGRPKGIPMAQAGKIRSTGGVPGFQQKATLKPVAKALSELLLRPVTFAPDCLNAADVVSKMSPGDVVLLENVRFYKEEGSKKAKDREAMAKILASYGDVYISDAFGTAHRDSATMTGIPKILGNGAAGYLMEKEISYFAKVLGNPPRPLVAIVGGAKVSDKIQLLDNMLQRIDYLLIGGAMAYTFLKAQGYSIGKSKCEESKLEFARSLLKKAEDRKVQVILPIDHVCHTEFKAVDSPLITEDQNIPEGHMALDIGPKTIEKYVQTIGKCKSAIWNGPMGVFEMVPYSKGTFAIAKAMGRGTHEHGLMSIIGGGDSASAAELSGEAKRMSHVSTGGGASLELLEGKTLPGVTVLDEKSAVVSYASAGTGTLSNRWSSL
# Method in brief: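 Substrate/PGK mix plus compound; reaction started with GAPDH (100nM final) to form 1,3-BPG; 60 min RT; Kinase-Glo Plus 10 min; luminescence. TEA 100mM pH 7.6, MgCl2 5mM, Tween-20 0.01%.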
# [9] = target: phosphoglycerate mutase (Leishmania major) (UniProt Q4Q090); assay: qHTS Validation Assay to Find Inhibitors of Phosphoglycerate Mutase (AID 504548);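 also: end-point luminescence from Kinase-GloPlus after the PGAM reaction; series mostly up to about 58 µM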
# Sequence of phosphoglycerate mutase (Leishmania major) (Q4Q090 1-553): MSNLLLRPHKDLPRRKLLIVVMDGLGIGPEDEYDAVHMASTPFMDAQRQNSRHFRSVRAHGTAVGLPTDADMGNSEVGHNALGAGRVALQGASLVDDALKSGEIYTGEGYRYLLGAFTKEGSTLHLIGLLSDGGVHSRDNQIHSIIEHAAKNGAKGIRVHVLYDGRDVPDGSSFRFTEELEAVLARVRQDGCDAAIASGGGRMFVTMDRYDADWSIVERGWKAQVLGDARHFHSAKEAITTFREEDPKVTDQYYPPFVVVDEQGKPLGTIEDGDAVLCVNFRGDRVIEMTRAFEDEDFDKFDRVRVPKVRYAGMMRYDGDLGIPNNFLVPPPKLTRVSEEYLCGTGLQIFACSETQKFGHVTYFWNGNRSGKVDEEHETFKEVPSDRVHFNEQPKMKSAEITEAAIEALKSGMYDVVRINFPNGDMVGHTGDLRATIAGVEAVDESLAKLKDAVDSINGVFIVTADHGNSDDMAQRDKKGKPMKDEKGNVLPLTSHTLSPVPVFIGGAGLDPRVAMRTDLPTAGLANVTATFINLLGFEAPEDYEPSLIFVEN
# Method in brief: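 L. major PGAM (1.25nM final) was added to substrate buffer and pinned compound, incubated 45 minutes at room temperature, then Kinase-GloPlus added; luminescence read after 10 minutes. Buffer: 100 mM TEA pH 7.6, 5 mM MgCl2, 0.01% Tween-20.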
# [10] = qHTS for Inhibitors of ATXN expression: Validation of Cytotoxic Assay (AID 588349)
# Method in brief: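 Read-out: ATP-based luminescence (CellTiter Glo) reflecting viability of HEK293 cells after 72 hr incubation at 37 degrees C with a concentration series of each compound.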
# [11] = qHTS for Inhibitors of ATXN expression: Validation (AID 588378); also: series mostly up to about 57 µM; nearly all actives have a fitted effect of over 75% in size
# Method in brief: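 HEK293 cells carrying ATXN2-firefly luciferase reporter, treated with compound 24 h at 37 °C. Viability read first by CellTiter-Fluor (405/525 nm), then reporter expression by Bright-Glo luminescence; controls were a known ATXN2 expression inhibitor and a luciferase inhibitor.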
# [12] = target: Estrogen receptor (Homo sapiens) (UniProt P03372); assay: qHTS assay for small molecule agonists of estrogen receptor alpha signaling (AID 588514; calls by dose curve; also: nearly all actives have a fitted effect of over 70% in size)
# Sequence of Estrogen receptor (Homo sapiens) (P03372 whole entry, looked up): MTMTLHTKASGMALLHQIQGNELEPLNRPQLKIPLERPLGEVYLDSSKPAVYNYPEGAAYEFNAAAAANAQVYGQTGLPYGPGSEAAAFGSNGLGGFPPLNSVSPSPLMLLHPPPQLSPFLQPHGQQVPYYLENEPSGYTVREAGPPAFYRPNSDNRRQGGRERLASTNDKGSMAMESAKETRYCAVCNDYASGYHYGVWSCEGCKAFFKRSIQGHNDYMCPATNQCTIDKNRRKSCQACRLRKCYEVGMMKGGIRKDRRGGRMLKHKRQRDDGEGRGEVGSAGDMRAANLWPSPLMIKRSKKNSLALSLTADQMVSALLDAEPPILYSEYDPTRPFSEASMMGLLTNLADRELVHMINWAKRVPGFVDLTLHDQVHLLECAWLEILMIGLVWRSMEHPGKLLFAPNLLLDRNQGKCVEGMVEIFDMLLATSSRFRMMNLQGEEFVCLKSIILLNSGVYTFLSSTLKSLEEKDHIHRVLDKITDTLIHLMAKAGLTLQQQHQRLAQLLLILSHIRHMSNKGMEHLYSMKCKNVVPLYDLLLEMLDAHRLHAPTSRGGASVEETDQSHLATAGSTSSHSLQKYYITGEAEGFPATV
# Method in brief: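 Cells were plated at 5000/well, incubated 4 hrs at 37 C, dosed with compound titration series, incubated 18 hrs at 37 C, loaded with CCF4 dye for 2 hrs at RT, then fluorescence was read.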
# [13] = target: DNA dC->dU-editing enzyme APOBEC-3G (Homo sapiens) (UniProt Q9HC16); assay: qHTS for inhibitors of Vif-A3G interactions: Validation (AID 588379)
# Sequence of DNA dC->dU-editing enzyme APOBEC-3G (Homo sapiens) (Q9HC16 whole entry, looked up): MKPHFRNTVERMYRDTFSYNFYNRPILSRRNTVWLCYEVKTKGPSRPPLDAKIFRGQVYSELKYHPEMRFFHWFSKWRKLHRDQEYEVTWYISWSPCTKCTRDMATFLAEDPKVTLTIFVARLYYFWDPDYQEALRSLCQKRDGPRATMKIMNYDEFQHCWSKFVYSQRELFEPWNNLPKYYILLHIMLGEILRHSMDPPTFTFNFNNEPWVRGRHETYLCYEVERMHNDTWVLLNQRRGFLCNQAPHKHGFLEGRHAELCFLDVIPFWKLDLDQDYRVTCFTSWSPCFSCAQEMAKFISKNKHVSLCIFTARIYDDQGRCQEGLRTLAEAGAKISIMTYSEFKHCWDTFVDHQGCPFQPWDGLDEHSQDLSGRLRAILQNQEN
# Method in brief: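 HeLa cells stably expressing Vif and A3G-eYFP, 700 cells/well, incubated overnight at 37 deg C, then exposed to compound overnight at 37 deg C. Inhibition of Vif-mediated degradation read as increased yellow fluorescence (Ex 488/Em 500-530) by laser-scanning cytometry.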
# [14] = target: Estrogen receptor (Homo sapiens) (UniProt P03372); assay: qHTS assay for small molecule antagonists of estrogen receptor alpha signaling (AID 588513; active = well fitted curve in the direction sought with a large enough effect in the signal ratio, with a control signal flat, not every such curve was filed as active; the % refers to the signal ratio)
# Method in brief: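 ER-alpha-UAS-bla GripTite HEK 293 cells in 2% charcoal/dextran-treated FBS medium; compounds titrated (1:2, duplicate), then stimulated with 0.5 nM 17-beta-estradiol for 18 h at 37C. CCF4 beta-lactamase fluorescence; Hill-fit IC50 and efficacy.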
structure (smiles),measurement,setting,value
O=C(O)COc1nn(Cc2ccccc2)c2ccccc12,Potency,[1],inactive
same,Potency,[2],inactive
NS(=O)(=O)c1cc2c(cc1Cl)NC(CSCc1ccccc1)=NS2(=O)=O,Potency,[1],inactive
same,Potency,[2],inactive
CC(C)(C)C(=O)C(Oc1ccc(Cl)cc1)n1ccnc1 (configuration not stated),Potency,[1],inactive
same,Potency,[2],inactive
O=C(O)[C@@H]1CSCN1,Potency,[1],inactive
same,Potency,[2],inactive
COc1cc(C(=O)N2CCOCC2)cc(OC)c1OC,Potency,[1],inactive
same,Potency,[2],inactive
CC(=O)c1ccc2c(c1)N(CCCN(C)C)c1ccccc1S2,Potency,[1],inactive
same,Potency,[2],inactive
CC(=O)CCC(=O)O,Potency,[1],inactive
same,Potency,[2],inactive
CCn1cc(C(=O)O)c(=O)c2cnc(N3CCNCC3)nc21,Potency,[1],inactive
same,Potency,[2],inactive
O=C(O)c1ccccc1-c1ccc(C(F)(F)F)cc1,Potency,[1],inactive
same,Potency,[2],inactive
CC(C)(C)[C@]1(O)CCN2C[C@H]3c4ccccc4CCc4cccc(c43)[C@@H]2C1,Potency,[3],inactive
same,outcome,[4],inactive
same,Potency,[5],inactive
same,viability change,[5],-7.91%
same,outcome,[6],inactive
same,outcome,[7],inactive
same,outcome,[8],inactive
same,outcome,[9],inactive
same,Potency,[2],inactive
same,Potency,[10],inactive
same,Potency,[11],inactive
CN1CCOC(c2ccccc2)c2ccccc2C1 (configuration not stated),Potency,[2],inactive
NC(=O)N/N=C/c1ccc([N+](=O)[O-])o1,Potency,[1],inactive
same,outcome,[12],inactive
CC1(C)OC(=O)NC1=O,Potency,[2],inactive
CC(C)(C)C(=O)NCCCC(=O)O,Potency,[1],inactive
same,Potency,[2],inactive
CC1(C)[C@@H]2CC[C@@]1(C)C(=O)C2,Potency,[1],inactive
same,Potency,[2],inactive
same,outcome,[13],inactive
same,outcome,[14],inactive
same,outcome,[12],inactive
CCCCc1ncc(/C=C(\Cc2cccs2)C(=O)O)n1Cc1ccc(C(=O)O)cc1,Potency,[1],inactive
same,Potency,[2],inactive
